Columns and labels:
[1] = target: Sphingosine kinase 1 (Homo sapiens) (UniProt Q9NYA1); conditions: at 1 µM;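 note: mean SPHK1 inhibition value reported from the GSK PKIS kinase panel screen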
[2] = target: T1, Sphingosine kinase 2 (Homo sapiens) (UniProt Q9NRA0); conditions: at 0.1 µM
T1 sequence (whole entry): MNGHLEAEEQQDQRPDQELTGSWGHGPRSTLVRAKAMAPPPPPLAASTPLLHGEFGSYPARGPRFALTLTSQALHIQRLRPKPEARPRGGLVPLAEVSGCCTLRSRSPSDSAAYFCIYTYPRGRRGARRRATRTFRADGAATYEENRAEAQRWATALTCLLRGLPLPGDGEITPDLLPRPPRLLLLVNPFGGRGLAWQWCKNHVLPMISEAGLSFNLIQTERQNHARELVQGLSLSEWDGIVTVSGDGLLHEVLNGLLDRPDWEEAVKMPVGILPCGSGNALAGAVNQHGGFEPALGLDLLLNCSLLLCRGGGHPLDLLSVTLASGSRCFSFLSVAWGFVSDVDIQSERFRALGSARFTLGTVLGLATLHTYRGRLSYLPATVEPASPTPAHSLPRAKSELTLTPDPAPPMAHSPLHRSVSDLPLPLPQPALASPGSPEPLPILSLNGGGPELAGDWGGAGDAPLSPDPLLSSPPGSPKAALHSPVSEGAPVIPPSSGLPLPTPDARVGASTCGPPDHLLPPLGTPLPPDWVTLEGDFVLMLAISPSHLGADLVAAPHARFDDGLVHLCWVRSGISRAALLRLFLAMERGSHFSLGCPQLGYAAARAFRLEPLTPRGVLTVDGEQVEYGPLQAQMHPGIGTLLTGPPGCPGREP

[3] = target: T1, Sphingosine kinase 2 (Homo sapiens); conditions: at 1 µM
[4] = target: Casein kinase II subunit alpha (Homo sapiens) (UniProt P68400); conditions: at 0.1 µM
[5] = target: Casein kinase II subunit alpha (Homo sapiens) (UniProt P68400); conditions: at 1 µM
[6] = target: T2, Inhibitor of nuclear factor kappa-B kinase subunit alpha (Homo sapiens) (UniProt O15111); conditions: at 0.1 µM
T2 sequence (whole entry): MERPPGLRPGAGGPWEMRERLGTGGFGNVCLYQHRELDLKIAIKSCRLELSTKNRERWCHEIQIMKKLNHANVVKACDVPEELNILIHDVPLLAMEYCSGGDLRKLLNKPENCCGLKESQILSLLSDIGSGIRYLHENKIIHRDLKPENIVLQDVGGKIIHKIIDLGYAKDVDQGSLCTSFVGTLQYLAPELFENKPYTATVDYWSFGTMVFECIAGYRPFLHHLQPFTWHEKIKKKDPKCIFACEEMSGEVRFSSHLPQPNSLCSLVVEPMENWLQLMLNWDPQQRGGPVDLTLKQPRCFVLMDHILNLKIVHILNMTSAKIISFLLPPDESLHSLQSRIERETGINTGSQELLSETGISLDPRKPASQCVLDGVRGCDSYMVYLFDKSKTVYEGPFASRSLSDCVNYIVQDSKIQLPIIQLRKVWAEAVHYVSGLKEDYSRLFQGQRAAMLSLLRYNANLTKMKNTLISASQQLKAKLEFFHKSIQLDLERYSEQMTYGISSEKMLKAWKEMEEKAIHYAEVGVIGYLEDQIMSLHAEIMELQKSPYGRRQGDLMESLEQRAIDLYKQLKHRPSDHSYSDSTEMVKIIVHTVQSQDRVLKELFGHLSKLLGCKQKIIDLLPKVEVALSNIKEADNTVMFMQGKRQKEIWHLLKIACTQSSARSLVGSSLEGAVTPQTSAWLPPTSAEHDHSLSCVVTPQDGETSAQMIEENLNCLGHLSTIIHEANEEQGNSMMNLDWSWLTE

[7] = target: T2, Inhibitor of nuclear factor kappa-B kinase subunit alpha (Homo sapiens); conditions: at 1 µM
[8] = target: T3, Inhibitor of nuclear factor kappa-B kinase subunit beta (Homo sapiens) (UniProt O14920); conditions: at 0.1 µM
T3 sequence (whole entry): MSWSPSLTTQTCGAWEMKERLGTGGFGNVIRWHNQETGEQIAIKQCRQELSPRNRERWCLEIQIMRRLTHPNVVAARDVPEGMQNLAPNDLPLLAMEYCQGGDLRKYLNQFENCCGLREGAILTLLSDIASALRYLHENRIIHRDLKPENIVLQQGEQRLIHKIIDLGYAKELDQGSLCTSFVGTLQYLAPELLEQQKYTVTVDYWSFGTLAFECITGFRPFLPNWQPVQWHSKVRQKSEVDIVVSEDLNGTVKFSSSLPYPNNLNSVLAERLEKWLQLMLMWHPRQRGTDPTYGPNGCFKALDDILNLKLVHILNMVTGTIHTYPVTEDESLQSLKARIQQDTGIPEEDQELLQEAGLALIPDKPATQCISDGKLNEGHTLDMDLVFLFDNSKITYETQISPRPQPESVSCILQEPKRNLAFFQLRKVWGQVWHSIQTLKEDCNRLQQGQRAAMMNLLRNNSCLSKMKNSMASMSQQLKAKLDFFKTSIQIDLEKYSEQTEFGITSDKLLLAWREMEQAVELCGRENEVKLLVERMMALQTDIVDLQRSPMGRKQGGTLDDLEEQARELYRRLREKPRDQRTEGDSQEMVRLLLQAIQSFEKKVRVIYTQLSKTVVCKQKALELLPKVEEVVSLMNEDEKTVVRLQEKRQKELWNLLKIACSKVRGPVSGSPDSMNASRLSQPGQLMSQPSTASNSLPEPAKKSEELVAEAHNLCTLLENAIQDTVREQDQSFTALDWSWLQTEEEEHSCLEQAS

[9] = target: T3, Inhibitor of nuclear factor kappa-B kinase subunit beta (Homo sapiens); conditions: at 1 µM
[10] = target: T4, Inhibitor of nuclear factor kappa-B kinase subunit epsilon (Homo sapiens) (UniProt Q14164); conditions: at 0.1 µM
T4 sequence (whole entry): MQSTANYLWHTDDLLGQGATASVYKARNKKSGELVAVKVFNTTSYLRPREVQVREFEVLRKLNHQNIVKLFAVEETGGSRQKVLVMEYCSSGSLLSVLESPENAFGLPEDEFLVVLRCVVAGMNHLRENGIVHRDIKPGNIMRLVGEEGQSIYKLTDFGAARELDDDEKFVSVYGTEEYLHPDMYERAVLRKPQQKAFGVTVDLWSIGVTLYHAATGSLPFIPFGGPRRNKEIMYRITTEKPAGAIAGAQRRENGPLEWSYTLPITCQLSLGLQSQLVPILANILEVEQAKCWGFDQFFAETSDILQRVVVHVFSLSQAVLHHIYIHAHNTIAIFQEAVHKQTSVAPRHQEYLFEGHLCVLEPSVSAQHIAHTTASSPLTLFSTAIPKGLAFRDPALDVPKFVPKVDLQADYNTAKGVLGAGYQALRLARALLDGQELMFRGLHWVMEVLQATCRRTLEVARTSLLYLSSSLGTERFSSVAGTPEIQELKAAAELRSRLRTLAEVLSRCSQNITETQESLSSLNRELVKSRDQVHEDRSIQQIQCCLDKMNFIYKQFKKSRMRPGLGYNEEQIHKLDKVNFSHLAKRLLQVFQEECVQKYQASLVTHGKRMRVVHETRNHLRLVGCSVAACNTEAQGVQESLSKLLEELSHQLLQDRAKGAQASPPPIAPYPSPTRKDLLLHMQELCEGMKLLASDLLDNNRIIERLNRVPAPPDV

[11] = target: T4, Inhibitor of nuclear factor kappa-B kinase subunit epsilon (Homo sapiens); conditions: at 1 µM
[12] = target: T5, Serine/threonine-protein kinase Nek1 (Homo sapiens) (UniProt Q96PY6); conditions: at 0.1 µM
T5 sequence (whole entry): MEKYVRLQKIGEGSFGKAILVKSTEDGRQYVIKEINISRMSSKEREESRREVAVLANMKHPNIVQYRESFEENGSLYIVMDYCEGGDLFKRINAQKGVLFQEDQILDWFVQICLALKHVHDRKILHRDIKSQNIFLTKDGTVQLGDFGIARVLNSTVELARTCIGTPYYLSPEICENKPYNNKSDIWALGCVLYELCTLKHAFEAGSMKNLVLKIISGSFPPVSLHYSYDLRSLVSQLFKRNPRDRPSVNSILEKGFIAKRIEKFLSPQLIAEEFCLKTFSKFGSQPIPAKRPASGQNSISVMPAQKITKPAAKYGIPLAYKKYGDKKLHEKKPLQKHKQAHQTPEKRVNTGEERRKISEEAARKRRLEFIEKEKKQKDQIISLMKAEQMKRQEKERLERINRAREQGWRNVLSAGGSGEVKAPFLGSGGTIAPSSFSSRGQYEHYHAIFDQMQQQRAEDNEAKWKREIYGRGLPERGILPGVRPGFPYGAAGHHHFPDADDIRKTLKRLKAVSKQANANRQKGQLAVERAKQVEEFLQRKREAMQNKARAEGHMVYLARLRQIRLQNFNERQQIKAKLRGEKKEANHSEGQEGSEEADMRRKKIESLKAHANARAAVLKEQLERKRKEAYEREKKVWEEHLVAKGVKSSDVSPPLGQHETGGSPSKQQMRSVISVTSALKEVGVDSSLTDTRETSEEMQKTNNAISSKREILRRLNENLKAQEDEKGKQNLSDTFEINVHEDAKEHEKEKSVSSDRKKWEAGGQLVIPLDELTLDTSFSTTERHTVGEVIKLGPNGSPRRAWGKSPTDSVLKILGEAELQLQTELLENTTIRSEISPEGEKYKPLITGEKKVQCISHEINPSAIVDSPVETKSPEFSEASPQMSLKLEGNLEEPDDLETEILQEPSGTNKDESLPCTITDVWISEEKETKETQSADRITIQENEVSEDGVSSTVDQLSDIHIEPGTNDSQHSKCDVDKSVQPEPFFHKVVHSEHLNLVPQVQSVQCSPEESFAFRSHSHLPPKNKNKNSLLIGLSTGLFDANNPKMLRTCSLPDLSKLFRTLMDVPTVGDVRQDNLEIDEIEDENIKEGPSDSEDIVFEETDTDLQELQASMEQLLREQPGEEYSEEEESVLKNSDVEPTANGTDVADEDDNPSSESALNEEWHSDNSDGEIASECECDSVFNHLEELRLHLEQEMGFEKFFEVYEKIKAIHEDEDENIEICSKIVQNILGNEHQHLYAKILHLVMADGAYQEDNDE

[13] = target: T5, Serine/threonine-protein kinase Nek1 (Homo sapiens); conditions: at 1 µM
[14] = target: T6, Serine/threonine-protein kinase Nek2 (Homo sapiens) (UniProt P51955); conditions: at 0.1 µM
T6 sequence (whole entry): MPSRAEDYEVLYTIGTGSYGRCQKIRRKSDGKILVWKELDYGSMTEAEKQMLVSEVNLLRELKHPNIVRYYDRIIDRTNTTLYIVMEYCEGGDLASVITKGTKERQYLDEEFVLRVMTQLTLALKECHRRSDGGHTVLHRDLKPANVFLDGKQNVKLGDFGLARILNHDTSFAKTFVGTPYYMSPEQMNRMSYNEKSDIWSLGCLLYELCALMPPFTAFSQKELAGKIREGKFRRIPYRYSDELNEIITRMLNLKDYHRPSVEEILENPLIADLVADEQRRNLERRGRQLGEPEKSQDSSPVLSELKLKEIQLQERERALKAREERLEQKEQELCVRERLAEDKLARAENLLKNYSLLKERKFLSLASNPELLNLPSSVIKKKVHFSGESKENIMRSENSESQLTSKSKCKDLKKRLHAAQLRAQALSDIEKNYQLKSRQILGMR

[15] = target: T6, Serine/threonine-protein kinase Nek2 (Homo sapiens); conditions: at 1 µM
[16] = target: Serine/threonine-protein kinase Nek6 (Homo sapiens) (UniProt Q9HC98); conditions: at 0.1 µM
[17] = target: Serine/threonine-protein kinase Nek6 (Homo sapiens) (UniProt Q9HC98); conditions: at 1 µM
[18] = target: Serine/threonine-protein kinase Nek7 (Homo sapiens) (UniProt Q8TDX7); conditions: at 0.1 µM
[19] = target: Serine/threonine-protein kinase Nek7 (Homo sapiens) (UniProt Q8TDX7); conditions: at 1 µM
[20] = target: T7, Serine/threonine-protein kinase Nek9 (Homo sapiens) (UniProt Q8TD19); conditions: at 0.1 µM;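 note: reported value is the mean percent inhibition of NEK9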
T7 sequence (whole entry): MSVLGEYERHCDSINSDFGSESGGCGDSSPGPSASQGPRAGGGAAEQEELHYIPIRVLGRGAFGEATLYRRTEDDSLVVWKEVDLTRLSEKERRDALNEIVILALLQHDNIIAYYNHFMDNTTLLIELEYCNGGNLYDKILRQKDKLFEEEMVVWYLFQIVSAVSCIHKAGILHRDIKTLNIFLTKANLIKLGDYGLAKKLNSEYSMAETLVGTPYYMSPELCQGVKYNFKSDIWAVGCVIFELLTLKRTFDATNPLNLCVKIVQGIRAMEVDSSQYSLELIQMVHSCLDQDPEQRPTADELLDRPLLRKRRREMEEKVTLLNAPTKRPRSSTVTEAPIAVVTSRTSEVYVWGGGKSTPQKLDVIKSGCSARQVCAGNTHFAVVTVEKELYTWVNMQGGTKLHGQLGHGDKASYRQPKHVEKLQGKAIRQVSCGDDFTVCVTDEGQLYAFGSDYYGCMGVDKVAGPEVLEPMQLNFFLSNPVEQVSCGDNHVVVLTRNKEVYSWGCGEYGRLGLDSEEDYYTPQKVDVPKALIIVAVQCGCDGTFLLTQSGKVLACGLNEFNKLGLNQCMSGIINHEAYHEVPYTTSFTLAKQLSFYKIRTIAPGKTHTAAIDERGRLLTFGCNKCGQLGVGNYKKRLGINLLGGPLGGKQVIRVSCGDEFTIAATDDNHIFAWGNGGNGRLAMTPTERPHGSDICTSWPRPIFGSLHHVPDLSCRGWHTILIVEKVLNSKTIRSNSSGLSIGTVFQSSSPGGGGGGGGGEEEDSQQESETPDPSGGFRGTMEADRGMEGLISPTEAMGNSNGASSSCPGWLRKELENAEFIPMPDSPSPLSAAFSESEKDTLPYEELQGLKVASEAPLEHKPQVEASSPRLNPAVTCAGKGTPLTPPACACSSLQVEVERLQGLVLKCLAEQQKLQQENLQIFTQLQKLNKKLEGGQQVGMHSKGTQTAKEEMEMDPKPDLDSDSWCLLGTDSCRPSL

Sequence of Serine/threonine-protein kinase Nek7 (Homo sapiens) (Q8TDX7 whole entry, looked up): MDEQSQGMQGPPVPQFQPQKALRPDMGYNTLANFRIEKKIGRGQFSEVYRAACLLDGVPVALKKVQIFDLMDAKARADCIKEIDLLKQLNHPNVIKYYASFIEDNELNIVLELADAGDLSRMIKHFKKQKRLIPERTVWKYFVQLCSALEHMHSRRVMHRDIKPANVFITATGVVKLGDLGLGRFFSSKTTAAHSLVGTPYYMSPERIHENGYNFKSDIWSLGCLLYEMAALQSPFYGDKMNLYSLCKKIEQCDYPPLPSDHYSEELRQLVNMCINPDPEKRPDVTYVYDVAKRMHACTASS
Sequence of Serine/threonine-protein kinase Nek6 (Homo sapiens) (Q9HC98 whole entry): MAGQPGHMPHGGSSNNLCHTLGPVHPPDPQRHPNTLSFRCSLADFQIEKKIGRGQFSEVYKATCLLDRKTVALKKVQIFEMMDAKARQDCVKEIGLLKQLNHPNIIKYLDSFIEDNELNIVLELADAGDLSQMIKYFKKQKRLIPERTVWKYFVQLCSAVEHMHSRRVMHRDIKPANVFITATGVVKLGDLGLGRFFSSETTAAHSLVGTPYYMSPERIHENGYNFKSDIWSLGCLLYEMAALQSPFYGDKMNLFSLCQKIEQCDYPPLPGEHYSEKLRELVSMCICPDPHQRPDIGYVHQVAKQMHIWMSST
Sequence of Casein kinase II subunit alpha (Homo sapiens) (P68400 whole entry, looked up): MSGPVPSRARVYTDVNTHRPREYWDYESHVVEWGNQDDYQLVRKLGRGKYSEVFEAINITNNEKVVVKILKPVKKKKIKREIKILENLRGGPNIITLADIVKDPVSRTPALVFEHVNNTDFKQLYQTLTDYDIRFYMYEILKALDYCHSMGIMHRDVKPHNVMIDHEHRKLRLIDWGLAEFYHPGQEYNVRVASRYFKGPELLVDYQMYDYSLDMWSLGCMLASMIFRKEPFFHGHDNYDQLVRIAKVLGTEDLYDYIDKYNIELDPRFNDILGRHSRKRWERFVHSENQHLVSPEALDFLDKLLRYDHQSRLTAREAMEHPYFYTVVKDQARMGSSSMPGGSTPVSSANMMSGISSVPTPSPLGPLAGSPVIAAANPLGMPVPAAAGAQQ
Sequence of Sphingosine kinase 1 (Homo sapiens) (Q9NYA1 whole entry): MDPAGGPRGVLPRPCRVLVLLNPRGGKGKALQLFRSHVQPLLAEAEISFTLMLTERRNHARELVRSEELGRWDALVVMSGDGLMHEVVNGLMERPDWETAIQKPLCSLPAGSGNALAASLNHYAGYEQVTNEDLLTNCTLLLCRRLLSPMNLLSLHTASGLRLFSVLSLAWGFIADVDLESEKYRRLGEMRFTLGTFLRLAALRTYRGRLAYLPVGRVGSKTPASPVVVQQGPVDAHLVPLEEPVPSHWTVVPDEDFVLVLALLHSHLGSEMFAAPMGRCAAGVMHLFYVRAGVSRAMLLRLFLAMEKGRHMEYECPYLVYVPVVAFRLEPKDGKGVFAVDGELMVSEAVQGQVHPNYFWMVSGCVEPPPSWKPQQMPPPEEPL

## Cc1ccc(NC(=O)c2ccnc(N3CCCC3)c2)cc1-c1ccc(C(=O)NCC2CC2)cc1
[1]
  inhibition: 0.63%
[2]
  inhibition: 0.74%
[3]
  inhibition: -0.47%
[4]
  inhibition: 7.04%
[5]
  inhibition: 4.49%
[6]
  inhibition: 0.55%
[7]
  inhibition: 0.16%
[8]
  inhibition: 9.14%
[9]
  inhibition: 9.33%
[10]
  inhibition: 5.82%
[11]
  inhibition: 5.3%
[12]
  inhibition: 2.74%
[13]
  inhibition: 2.36%
[14]
  inhibition: 5.44%
[15]
  inhibition: 5.04%
[16]
  inhibition: 1.43%
[17]
  inhibition: 0.15%
[18]
  inhibition: 6.37%
[19]
  inhibition: 4.61%
[20]
  inhibition: 5.79%
